Assay results from PubChem BioAssay AID2016 (NMMLSC, 2009).
In all, about 330,000 compounds went through this assay and about 1,700 (0.52%) were called active.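 The calls were made as follows: active = GFP response versus DMSO above a set limit, roughly screen mean plus 3 SD (cut at about 180% in these data); inconclusive = fewer than 70 cells counted for a yeast strain; inactive = the rest.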 The list comes from a sample in which actives are over-represented; it also holds similar structures and randomly drawn compounds.

assay: modulators of MEP2-GFP levels in yeast, primary screen, S. cerevisiae, multiplex flow cytometry, MLPCN library (AID 2016);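 also: median GFP fluorescence of the barcode-gated MEP2-GFP cells per well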; settings: S. cerevisiae MEP2-GFP strain, 3 h, at 10 µM, hits give high values, 100% = DMSO control level

SMILES	GFP response vs DMSO
Cc1ccccc1NC(=O)C1CCCN(C(=O)NCc2ccccc2)C1 (stereo unspecified)	105% (inactive)
CSc1ccc(C#N)cc1NC(=O)c1cccc(Cl)c1	102% (inactive)
COc1cccc(N(C(=O)CNC(=O)c2ccco2)C(C(=O)NC2CCCCC2)c2cccnc2)c1 (stereo unspecified)	104% (inactive)
COc1ccc(Cn2c(C)c(C)c(C#N)c2NC(=O)Nc2ccc(F)cc2)cc1	99.5% (inactive)
O=C(CSc1n[nH]c(=O)n1-c1ccccc1)Nc1ccccc1C(F)(F)F	109% (inactive)
CCOCCn1c(C(C)C)nc2ccccc21	94.3% (inactive)
CCOC(=O)C1CCN(C(=O)Cc2c(C(=O)O)[nH]c3ccccc23)CC1	105% (inactive)
Cc1cc(C=O)c(C)n1-c1ccc(NC2CCCCC2)c([N+](=O)[O-])c1	101% (inactive)
CC(NC(=S)NC1CCCCC1)C(c1ccccc1)N1CCOCC1 (stereo unspecified)	99.2% (inactive)
CCOC(=O)Cc1csc(NC(=O)CN(C)S(=O)(=O)c2ccc3c(c2)CCC(=O)N3)n1	96% (inactive)
CC1CC(C)CN(CCCNC(=O)c2csc3c2CCCCC3)C1 (stereo unspecified)	103% (inactive)
CCOC(=O)C1CCN(C(=O)C2CCN(S(=O)(=O)CC)CC2)CC1	98.5% (inactive)
CCN(C[C@H]1N[C@@](Cc2ccccc2)(C(=O)OC)[C@H]2C(=O)N(Cc3ccccc3)C(=O)[C@@H]12)C(=O)c1ccc(C)cc1	84.7% (inactive)
CC1CCC(NS(=O)(=O)c2ccc3c(c2)n(C)c(=O)c(=O)n3C)CC1 (stereo unspecified)	102% (inactive)
O=C(COc1ccc(-n2cnnn2)cc1)Nc1ccccc1Cl	240% [may fluoresce violet] (active)
CCOc1ccc2nc(N(CCN(C)C)C(=O)c3ccc4ccccc4c3)sc2c1	233% [may fluoresce violet] (active)
NCCCCCC(=O)N/N=C/c1ccc2nccnc2c1	673% [may fluoresce violet] (active)
O=C(N/N=C/c1cccc([N+](=O)[O-])c1)C1CC(=O)N(c2ccc(Br)cc2)C1 (stereo unspecified)	100% (inactive)
O=C(NCCc1ccccc1)C(=O)NCC1OCCN1S(=O)(=O)c1cccs1 (stereo unspecified)	108% (inactive)
Cn1c2ccccc2c2c(C(=O)N3CCN(c4ccc(F)cc4)CC3)cn(C3CCCC3)c(=O)c21	116% (inactive)
CCOc1cc(/C=N/NC(=O)OC)ccc1OCCSc1ccc(Cl)cc1	94.9% (inactive)
O=C(CN1C(=O)c2cccnc2Oc2ccc(Cl)cc21)Nc1ccc(F)cc1	105% (inactive)
COCCN1C(=O)N[C@@H](CCc2ccccc2)[C@H](C(C)=O)[C@H]1C	86.4% (inactive)

SMILES	GFP response vs DMSO
O=C(N/N=C/c1ccc(Cl)c(Cl)c1)c1ccc2nc[nH]c2c1	97.5% (inactive)
COc1ccccc1NC(=O)C[n+]1ccccc1	108% (inactive)
C=CCc1cccc(/C=N/NC(=O)COc2ccc(-n3cnnn3)cc2)c1O	102% (inactive)
Cc1ccc(C)c(OCC(=O)N2CCN(C(=O)c3ccco3)CC2)c1	105% (inactive)
CCn1ncc(Br)c1C(=O)Nc1cc(C)ccc1F	233% [may fluoresce violet] (active)
O=C(CN1CCN(C/C=C/c2ccccc2)CC1)Nc1ccc(F)cc1F	100% (inactive)
O=C(CCc1ccc(S(=O)(=O)N2CCOCC2)cc1)NN=C1CCCCCCC1	104% (inactive)
Cc1cccc2sc(N(CCCN(C)C)C(=O)CCS(=O)(=O)c3ccccc3)nc12	93.5% (inactive)
CCN(CCCNC(=O)CSc1cc(=O)n(C)c2cc(Cl)ccc12)Cc1ccccc1	102% (inactive)
CCCN(CCC)CC(O)COc1ccccc1C(=O)Nc1ccccc1 (stereo unspecified)	107% (inactive)
CCOC(=O)C(C)n1cnc2c(nnn2-c2ccc(F)cc2)c1=O (stereo unspecified)	98.2% (inactive)
Cn1sc(=O)c2cc(S(=O)(=O)NC3CC3)ccc21	626% [may fluoresce violet] (active)
COc1ccc(/C=C/CN2CCN(Cc3ccc(C)cc3)C(CCO)C2)cc1 (stereo unspecified)	104% (inactive)
O=C(Nc1ccc(S(=O)(=O)NCC2CCCO2)cc1)c1ccc(F)cc1 (stereo unspecified)	101% (inactive)
Cc1ccc(-n2cc3ccc([N+](=O)[O-])cc3n2)cc1	98.2% (inactive)
O=C(c1ccncc1)N1CCN(S(=O)(=O)c2cc(C(F)(F)F)cc(C(F)(F)F)c2)CC1	103% (inactive)
COc1ccc(-c2nc3ccccc3c(=O)n2CCc2ccc(O)cc2)cc1	103% (inactive)
CN(c1ccccc1)c1ccc(/C=c2\s/c(=C(/C#N)C(=O)C(C)(C)C)n(Cc3ccco3)c2=O)cc1	343% (active)
COc1ccc2sc(-c3ccc(N(C)C)cc3)c(C#CCO)c2c1	180% [may fluoresce violet] (active)
O=C1N=C(N2CCOCC2)CS1	99.2% (inactive)
CCN(CC)Cc1csc2ccc(Br)cc12	200% (active)
COc1ccc(-c2cn3cccnc3n2)cc1	101% (inactive)
CCc1cccc(C)c1NS(=O)(=O)c1cc(Br)cnc1N	105% (inactive)

SMILES	GFP response vs DMSO
CCn1c(=S)[nH]c2sc3c(c2c1=O)CCCCC3	106% (inactive)
Cc1cccc(Nc2nc3c(S(=O)(=O)c4ccccc4)nnn3c3ccccc23)c1C	1130% [may fluoresce green] (active)
CC(=O)N1c2ccc(S(=O)(=O)NCCC(=O)N(C)C3CCCCC3)cc2CC1C (stereo unspecified)	104% (inactive)
O=[N+]([O-])c1ccc(N/N=C/c2ccccc2)cc1	102% (inactive)
CCc1ccccc1NC(=O)CSc1nnc([C@@H](NC(=O)OC(C)(C)C)C(C)C)o1	88.8% (inactive)
Cc1ccc(S(=O)(=O)c2nnn3c2nc(N2CCN(c4ccccn4)CC2)c2ccccc23)cc1	112% (inactive)
O=C(Cn1[nH]c(=O)c2ccccc2c1=O)Nc1cccc(-c2nnc3n2CCCCC3)c1	224% [may fluoresce violet] (active)
CCn1c(/C=C/c2ccc([N+](=O)[O-])o2)nc2ccccc2c1=O	304% (active)
CCC1(C)Cc2c(sc3nnn(CC(=O)Nc4ccc(Cl)cc4)c(=O)c23)CO1 (stereo unspecified)	104% (inactive)
CC(=O)c1cccc(OCc2cc(C(=O)NC(C)Cc3cccnc3)no2)c1 (stereo unspecified)	92.2% (inactive)
O=C(Nc1cccnc1Cl)c1cc(-c2cccc(Cl)c2)on1	103% (inactive)
COCCOC(=O)C1=C(C)NC(=O)NC1c1cc2c(cc1Br)OCO2 (stereo unspecified)	95.2% (inactive)
CC(C)Cn1cnc2c1c(=O)n(CC(=O)NN)c(=O)n2Cc1ccccc1	97.4% (inactive)
COc1ccc(OCc2ccc(-c3nc4ccccc4c(=O)n3N)o2)cc1	249% [may fluoresce violet] (active)
C[n+]1ccc(/C=C/c2c[nH]c3ccccc23)cc1	403% (active)
O=C(CCN1C(=O)[C@@H]2Cc3ccccc3CN2C1=O)NCCc1ccccc1	106% (inactive)
COc1ccc(Cl)cc1NC(=O)COC(=O)C(CC(C)C)N1C(=O)C2CC=CCC2C1=O (stereo unspecified)	90.8% (inactive)
Cc1ccc2sc(N(CCN(C)C)C(=O)/C=C/c3cccs3)nc2c1C	253% [may fluoresce violet] (active)
O=C(N/N=C/c1cccnc1)c1ccc(NC(=O)c2ccc(F)cc2)cc1	99.6% (inactive)
CCC(Oc1ccccc1)C(=O)NCc1cccnc1 (stereo unspecified)	101% (inactive)
Cc1ccc(S(=O)(=O)Oc2ccc(/C=N/NC(=O)c3c(Cl)cnn3C)cc2)cc1	98.8% (inactive)
COC(=O)c1ccc(-c2noc(CN(Cc3ccccn3)CC3CCCO3)n2)cc1 (stereo unspecified)	102% (inactive)
Nc1c(-c2ccccc2)nnn1Cc1ccccc1	96.3% (inactive)

SMILES	GFP response vs DMSO
CCN1/C(=C\c2ccc3ccccc3[n+]2CC)Sc2cc(C)ccc21	1150% [may fluoresce green] (active)
Cc1ccc(C23CC4CC(CC(C(=O)NCC(=O)O)(C4)C2)C3)cc1	292% [may fluoresce violet] (active)
COc1ccc2sc(-c3ccc(N(C)C)cc3)c(-c3ccc4cc[nH]c4c3)c2c1	105% (inactive)
O=C(COc1cc2oc(=O)c3c(c2cc1Cl)CCC3)NCCCN1CCOCC1	113% (inactive)
Cc1ccc2c(c1)N(CC(=O)NCCc1ccc(Cl)cc1)C(=O)c1cccnc1O2	110% (inactive)
Cc1ccc(-c2csc(NC(=O)Cn3[nH]c(=O)c4ccccc4c3=O)n2)cc1	102% (inactive)
Cc1ccc(F)c(NC(=O)CCc2ccccc2)c1	93.7% (inactive)
CCN1CCN(C(=O)N[C@@H](C(=O)N[C@@H]2C(=O)N3C(C(=O)O)=C(CSc4nnnn4C)CS[C@H]23)c2ccc(O)cc2)C(=O)C1=O	94.9% (inactive)
Cc1c(C(=O)Nc2cccc(-c3nnc4n3CCCCC4)c2)oc2ccccc12	104% (inactive)
Cc1cc(C)c2c(-c3ccc(F)cc3)c(C#N)c(=O)n(C)c2n1	95.2% (inactive)
COc1ccc(CNC(=O)CCn2cccc2)cc1	94.3% (inactive)
O=C(NNS(=O)(=O)Cc1ccccc1)c1ccc([N+](=O)[O-])cc1	796% [may fluoresce violet] (active)
O=C(Nc1nccs1)c1cc(S(=O)(=O)N2CCOCC2)c(Cl)cc1Cl	97.8% (inactive)
CCOc1cc(N2CCOCC2)c(OCC)cc1NC(=O)c1ccc(C)s1	94.6% (inactive)
CCOc1ccc(Br)cc1CSC(=N)N	103% (inactive)
Cc1c(-c2ccccc2)cn2c1-c1ccc(C)n1CC2	106% (inactive)
Cc1ccc(Cl)c(OCC(=O)NN2CCN(C)CC2)c1	103% (inactive)
COCCN1C(=O)N[C@@H](c2ccccc2)C(C(=O)OC)=C1C	91.3% (inactive)
CCSc1sc(CC)cc1C=O	210% [may fluoresce violet] (active)
CCC(=O)Nc1ccc(C(=O)N2CCN(C(=O)c3ccco3)CC2)cc1	104% (inactive)
O=C(CC1SC(N2CCOCC2)=NC1=O)Nc1ccccc1F (stereo unspecified)	91.9% (inactive)
CCOc1ncccc1C(=O)OCC(=O)NC1CC1	100% (inactive)
